RN4220 kill: growth inhibition of S. aureus RN4220, primary screen, OD600; 16 h; AID 1259311, 2017; hit rate 0.33% among 330,000; inhibition, % (test concentration not listed); in the data active = inhibition above about 85%;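 note: plate controls were untreated cells for no effect and reference antibiotic for full effect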
ugtP null kill: growth inhibition of ugtP-null S. aureus, primary screen, RN4220 ugtP deletion, OD600. 16 h. growth inhibition, % (no concentration beside the values). hit rate 0.54% among 330,000. AID 1259309, 2017; in the data active = growth inhibition above about 68%;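 note: plate controls were untreated wells for no effect and antibiotic for full effect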
PrPC TRFRET: inhibitors of human cell surface prion protein PrPC, primary screen, cell-based, TR-FRET; Major prion protein (Homo sapiens), P04156; TR-FRET read-out; inhibition, % at 13.8 µM; hit rate 0.43% among 370,000; in the data active = inhibition above about 24%; note: 0% = median of the test wells and 100% = reference compound wells
PfHsp40 yeast: rescue of yeast from PfHsp40 toxicity, primary screen, S. cerevisiae, ATP luminescence | S. cerevisiae expressing PfHsp40, growth rescue | growth rescue, % at 12.5 µM | hit rate 0.68% among 340,000 | AID 504582, 2011; in the data active = growth rescue above about 28%, passing the limit was not always enough;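 note: yeast W303a lacking pdr1 and pdr3 grown in galactose medium; growth measured after three days at 30 °C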
VHR inh abs: VHR1 phosphatase inhibitors, primary screen, biochemical, absorbance, uHTS; hit rate 0.52% among 290,000; AID 1654, 2009; recombinant VHR phosphatase, pNPP absorbance; Dual specificity protein phosphatase 3 (Homo sapiens), P51452; inhibition, % at 13.3 µM; in the data active = inhibition above about 50%
Target sequence (P51452 whole entry, looked up): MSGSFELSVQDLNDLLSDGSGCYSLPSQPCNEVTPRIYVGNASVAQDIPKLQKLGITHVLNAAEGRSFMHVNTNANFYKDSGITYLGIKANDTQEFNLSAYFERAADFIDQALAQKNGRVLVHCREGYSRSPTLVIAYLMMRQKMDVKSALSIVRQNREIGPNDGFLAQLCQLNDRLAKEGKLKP
* = called active by the depositor; x = not tested or not shown. Sampled rows, rich in hits. Any-hit rate of the full collection: about 1.8%.

SMILES	RN4220 kill	ugtP null kill	PrPC TRFRET	PfHsp40 yeast	VHR inh abs
Cn1cc(C(=O)OCC(=O)NC2(C#N)CCCCC2)c2ccccc21	5.3	9.3	-6.0	0.8	x
CC1CCC(C(C)C)C(OC(=O)Cn2c(-c3ccccc3)[n+](C)c3ccccc32)C1 (centres undefined)	99.5*	100.5*	19.6	-0.7	1.5
CNC(=O)N(O)C1N(N=Cc2cccs2)C(=S)SC1(C)C (centres undefined)	1.6	-3.8	x	x	x
COC(=O)C1=NNC2(c3ccc(Cl)cc3)C(=O)N(c3ccc(Cl)cc3)C(=O)C12 (centres undefined)	1.9	8.1	-0.8	45.2*	12.6
CC(C)N1CC(C(=O)Nc2cccc([N+](=O)[O-])c2)CC1=O (centres undefined)	4.8	4.4	-7.0	2.1	55.7*
COc1ccc(N)cc1NC(=O)CN1CCCC1	2.6	8.0	-3.7	-0.7	58.9*
COC(=O)C1=C(c2ccc(F)cc2OCc2ccccc2)CC2CCC1N2C(=O)NCc1ccc([N+](=O)[O-])cc1 (centres undefined)	-9.4	3.9	x	x	x
CCn1c(SCC(=O)NN=C/C=C/c2ccco2)nnc1-c1ccc(OC)cc1	-1.3	-1.7	x	x	x
Cc1cc(C(=O)NN)c(C)o1	3.0	-3.0	4.9	0.6	9.4
Cc1nn2c(C)c(C(=O)Nc3ccccc3)cnc2c1C#N	-0.6	-1.0	-7.9	-1.4	51.4*
O=C(NCc1ccc(OC(F)(F)F)cc1)C1CC(c2ccccc2[N+](=O)[O-])=NO1 (centres undefined)	x	x	-1.6	1.8	14.4

Source: PubChem BioAssay (several laboratories)
